The campaign covered roughly 310,000 compounds. About 2,200 (0.71%) showed an effect of 50% or more. Effects have a minus sign here. Shown is part of a subset that was picked to be rich in strong results.

This experiment deals with human ether-à-go-go-related gene (hERG) potassium channel (human, UniProt Q12809). Briefly: primary screen, population patch clamp on CHO cells stably expressing hERG; higher = less effect of the substance.
human ether-à-go-go-related gene (hERG) potassium channel, sequence (Q12809 whole entry, looked up): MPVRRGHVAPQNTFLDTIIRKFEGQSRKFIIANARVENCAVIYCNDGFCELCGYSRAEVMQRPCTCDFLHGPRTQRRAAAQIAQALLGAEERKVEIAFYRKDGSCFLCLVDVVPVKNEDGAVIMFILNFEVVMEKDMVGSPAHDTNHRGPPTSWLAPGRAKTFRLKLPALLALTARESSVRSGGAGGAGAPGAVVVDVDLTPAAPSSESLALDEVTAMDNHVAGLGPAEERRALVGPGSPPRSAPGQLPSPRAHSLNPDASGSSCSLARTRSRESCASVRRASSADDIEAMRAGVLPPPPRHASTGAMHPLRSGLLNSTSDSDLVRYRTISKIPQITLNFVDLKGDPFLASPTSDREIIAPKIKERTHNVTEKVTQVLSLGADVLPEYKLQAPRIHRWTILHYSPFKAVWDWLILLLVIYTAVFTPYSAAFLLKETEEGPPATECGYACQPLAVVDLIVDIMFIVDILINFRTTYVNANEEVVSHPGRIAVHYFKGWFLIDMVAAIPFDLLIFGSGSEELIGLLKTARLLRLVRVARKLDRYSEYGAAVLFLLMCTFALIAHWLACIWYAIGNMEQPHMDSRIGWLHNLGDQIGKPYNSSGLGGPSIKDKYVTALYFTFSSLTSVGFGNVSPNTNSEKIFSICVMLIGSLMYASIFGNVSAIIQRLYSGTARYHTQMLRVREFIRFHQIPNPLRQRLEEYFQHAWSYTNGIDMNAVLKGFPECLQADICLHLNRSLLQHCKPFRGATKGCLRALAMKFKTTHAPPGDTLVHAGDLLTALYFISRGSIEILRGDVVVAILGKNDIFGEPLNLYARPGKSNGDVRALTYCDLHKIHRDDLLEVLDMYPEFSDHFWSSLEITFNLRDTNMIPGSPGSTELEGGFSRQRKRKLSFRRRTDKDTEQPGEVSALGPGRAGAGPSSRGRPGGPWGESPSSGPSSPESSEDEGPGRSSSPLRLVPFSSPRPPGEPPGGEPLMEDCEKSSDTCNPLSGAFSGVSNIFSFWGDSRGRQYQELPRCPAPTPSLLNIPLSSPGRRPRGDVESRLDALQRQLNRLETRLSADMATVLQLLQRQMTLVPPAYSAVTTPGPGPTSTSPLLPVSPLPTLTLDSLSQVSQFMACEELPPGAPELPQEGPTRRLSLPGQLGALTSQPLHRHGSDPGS
On to `COc1ccc(/[N+]([O-])=C/c2ccoc2)cc1`, for which the “hERG current change (%, negative = inhibition) at 1uM” value was 14%. Consider `CC1CCC(C(C)C)C(OC(=O)COC(=O)c2ccccc2N)C1` (stereo not drawn), for which the “hERG current change (%, negative = inhibition) at 1uM” value is reported as 4.58%. Turning to `Nc1nonc1-n1nnc(C(=O)N/N=C/c2ccccc2Cl)c1-c1ccccc1`, the “hERG current change (%, negative = inhibition) at 1uM” value is 18.9%. As to `Cc1ccc(-c2oc3ncnc(N)c3c2-c2ccc(C)cc2)cc1`, the “hERG current change (%, negative = inhibition) at 1uM” value is -3.25%. On to `Fc1ccccc1N1CCN(CCCc2ccccc2)CC1`, for which the “hERG current change (%, negative = inhibition) at 1uM” value was -18.4%. Under `COc1ccc(NC(=O)CN2CCCN(S(=O)(=O)c3ccc(F)cc3)CC2)c(OC)c1` stands -8.18%. As for `O=C(O)c1ccc(CNCc2ccc(Cl)cc2)cc1`, the “hERG current change (%, negative = inhibition) at 1uM” value is 11.3%. On to `COc1ccc(-c2nsc(SCC(=O)Nc3ccc4c(c3)OCO4)n2)cc1`, for which the “hERG current change (%, negative = inhibition) at 1uM” value is listed as 15%.

`CCOc1ccccc1NC(=O)C(NCC1CCCCC1)c1ccccc1` (stereo not drawn): the “hERG current change (%, negative = inhibition) at 1uM” value was 8.03%. To `Cc1nc(C)n(CC(O)COc2ccc3ccccc3c2)n1` (stereo not drawn) belongs -0.527%; to `COc1ccc(C)cc1S(=O)(=O)NCC(c1ccc2c(c1)OCO2)N1CCOCC1` (stereo not drawn), 5.86%. `O=C(NCCc1nc2ccccc2[nH]1)/C(=C/c1ccc2c(c1)OCO2)NC(=O)c1ccccc1`: the “hERG current change (%, negative = inhibition) at 1uM” value is on record as -14.2%. On to `CCN(CC1CCCN(CCc2cccc(F)c2)C1)C(=O)c1cc2ccccc2o1` (stereo not drawn), for which the “hERG current change (%, negative = inhibition) at 1uM” value is reported as -64.7%.

As for `O=C(O)c1cccc(N/N=C(\N=Nc2ccccc2)c2ccccc2)c1`, the “hERG current change (%, negative = inhibition) at 1uM” value was 16.7%. With `O=C(CSc1nc2ccccc2c(=O)n1CC1CCCO1)NCCc1ccccc1` (stereo not drawn), the “hERG current change (%, negative = inhibition) at 1uM” value is given as 19.6%. Under `CO/N=C/c1ccc(N2CCN(C(=O)c3cccc(C(F)(F)F)c3)CC2)c([N+](=O)[O-])c1` stands -2.38%; under `CC(=O)N1CCN(CC(=O)Nc2ccccc2Sc2ccc(Cl)cc2)CC1`, -58.3%. Take `COc1cccc(CC2(CO)CCCN(Cc3ccccc3-c3ccco3)C2)c1` (stereo not drawn): the “hERG current change (%, negative = inhibition) at 1uM” value is listed as -55.6%.

`O=C(CN1CCN(C(=O)c2ccco2)CC1)Nc1cc(Cl)ccc1Cl`: the “hERG current change (%, negative = inhibition) at 1uM” value was -8.91%. For `COc1ccc(NC(=O)CSc2nnc(Cn3c(=O)sc4ccccc43)n2C)c(OC)c1`, the “hERG current change (%, negative = inhibition) at 1uM” value is -2.58%. On to `CCc1nc(SCC(=O)NCc2ccc(F)cc2)c2c(=O)n(C)c(=O)n(C)c2n1`, for which the “hERG current change (%, negative = inhibition) at 1uM” value is given as 11.2%.

For `CC(CN1CCC(n2nccc2NC(=O)c2ccccc2Cl)CC1)c1ccccc1` (stereo not drawn), the “hERG current change (%, negative = inhibition) at 1uM” value is listed as -43.6%. `Cc1cccc(NC(=O)CNC(=O)COc2cc(F)ccc2[N+](=O)[O-])c1C`: the “hERG current change (%, negative = inhibition) at 1uM” value turned out to be 15.4%.

For `CC(C)(C)c1ccc(C(=O)NCCc2ccccc2)cc1`, the “hERG current change (%, negative = inhibition) at 1uM” value came out at 6.65%. As for `CCCN1CCN(c2nc(-c3cccs3)nc3ccccc23)CC1`, the “hERG current change (%, negative = inhibition) at 1uM” value came to -16.1%. Regarding `CCOc1ccc(CN(C)CC(=O)NCc2ccccc2Cl)cc1`, the “hERG current change (%, negative = inhibition) at 1uM” value is recorded as -73.6%. Turning to `CCOC(=O)c1sc2nc(C)nc(N3CCCCC3C)c2c1C` (stereo not drawn), the “hERG current change (%, negative = inhibition) at 1uM” value came out at -5.1%. For the compound `CCCCCCCN1C(Nc2ccccc2)=NC[C@@H]1C`, the “hERG current change (%, negative = inhibition) at 1uM” value was -55.2%. On to `COc1ccc(CN2CCN(CCCc3ccccc3)C(CCO)C2)c(O)c1` (stereo not drawn), for which the “hERG current change (%, negative = inhibition) at 1uM” value is reported as -71.2%. Consider `N#Cc1ccc(CN2CCN(CC(=O)Nc3ccccc3C(=O)NC3CC3)CC2)cc1`, for which the “hERG current change (%, negative = inhibition) at 1uM” value was -87.4%. `Cc1ccc(SCC(=O)Nc2ccc(N3CCN(C)CC3)c(F)c2)c(C)c1`: the “hERG current change (%, negative = inhibition) at 1uM” value is listed as -47.8%.

As for `CC(Oc1ccc(Cl)cc1)C(=O)Nc1ccccc1C(=O)N1CCOCC1` (stereo not drawn), the “hERG current change (%, negative = inhibition) at 1uM” value is reported as -1.27%. As to `Nc1c([N+](=O)[O-])c(=O)sc2ccccc12`, the “hERG current change (%, negative = inhibition) at 1uM” value was 2.09%.

For the compound `Cc1nc2ccccc2c(=O)n1NC(=O)Cc1ccc(Br)cc1`, the “hERG current change (%, negative = inhibition) at 1uM” value is recorded as 5.31%. Consider `C(=C\c1ccccc1)/CSc1nnc(-c2ccncc2)n1Cc1ccco1`, for which the “hERG current change (%, negative = inhibition) at 1uM” value stood at -26.9%. Take `O=C(O)c1ccccc1C(=O)Nc1ccc(Br)c(C(F)(F)F)c1`: the “hERG current change (%, negative = inhibition) at 1uM” value was 2.61%. With `COC(=O)c1c(NC(=O)CSc2ncn[nH]2)sc(C)c1C`, the “hERG current change (%, negative = inhibition) at 1uM” value is on record as 11.2%. To `COc1ccc(/C=C2\CCCC3C2=NN(C(=O)CSc2ncn[nH]2)C3c2ccc(OC)cc2)cc1` (stereo not drawn) belongs 16.5%; to `CC(C)(C)OC(=O)N[C@@H](Cc1ccccc1)c1nnc(S(=O)(=O)Cc2ccccc2)o1`, 5.19%; to `Cn1c(SCC(=O)Nc2cccc(F)c2)nnc1-c1cccnc1`, -6.1%.

In the case of `Cc1cccc(C(=O)NC(=S)Nc2ccccc2C(=O)O)c1`, the “hERG current change (%, negative = inhibition) at 1uM” value was 6.08%.

In the case of `CCOC(=O)C1=C[C@]2(CC)CCCN3CCc4c(n1c1ccccc41)[C@@H]32`, the “hERG current change (%, negative = inhibition) at 1uM” value is -95.5%.

The values above are taken from publication PMC4336329 (PLoS ONE, 2015).
